Out of some 13,000 compounds screened, about 3,200 (25%) showed an effect of 50% or more. Some of the results follow. Square brackets hold non-standard residues; d marks the D form. Peptide text beside a SMILES is read from it. * marks the point of attachment. Butanoyl(4-(4-HOPh)) = O=C(CCCc1ccc(O)cc1)*
system: P. falciparum stage V gametocytes; set-up: BacTiter-Glo ATP luminescence viability of purified stage V gametocytes in 384-well plates, per cent inhibition versus DMSO; conditions: 48 h, 5 µM; inhibitor

| SMILES | % Inhibition [%] |
| --- | --- |
| CCN(CC)c1ccc(C(c2ccc(N(CC)CC)cc2)c2ccc([N+](=O)[O-])cc2)cc1 [TCMDC-131286] | -67.18 |
| CCNC[C@@H](O)[C@H](Cc1ccccc1)NC(=O)c1cc2c3c(c1)c(CC)cn3CCS(=O)(=O)N2C [TCMDC-135800] | 27.6 |
| CC(C)NCc1cccc(-c2ccc(-c3nc4ccc(C(F)(F)F)cc4[nH]3)cc2)c1 [TCMDC-132742] | -56.16 |
| CCCCCSc1cc(O)c(C(CNC)C(C)C)cc1OC (centres unmarked) [TCMDC-125495] | -82.86 |
| COc1cc2nc(N(C)Cc3cc4c(Cl)cccc4s3)nc(N)c2cc1OC.Cl [TCMDC-131890] | 62.52 |
| COc1cc2nc(NCCc3ccccc3)nc(NCc3cc(C)no3)c2cc1OC [TCMDC-135435] | 96.72 |
| CC(=O)Nc1ccc(C2NC(=O)NC(c3ccccc3)=C2c2nc3ccccc3s2)cc1 (stereo not drawn) [TCMDC-124535] | -96.89 |
| COc1ccc(COc2cc(NCCCN)nc3ccccc23)cc1 [TCMDC-139286] | 99.04 |
| COc1ccc2nccc([C@@H](O)CN3CCC(NCc4cc5c(Cl)cccc5[nH]4)CC3)c2c1 [TCMDC-140695] | 48.39 |
| CN(C)CCOc1ccc(N2CCN(CCCCNC(=O)c3ccc(NC(=O)c4ccc(Cl)cc4)cc3)CC2)cc1 [TCMDC-138289] | 85.59 |
| CC(=O)N(C)c1cccc(C(=O)Nc2cccc(-c3cccc(-c4nc5ccc(C(F)(F)F)cc5[nH]4)c3)c2)c1 [TCMDC-137069] | 42.31 |
| Cc1c(C(=O)NCc2ccncc2)sc2nc(-c3cccc([N+](=O)[O-])c3)cn12 [TCMDC-124992] | -38.46 |
| Nc1ccn([C@@H]2O[C@H](COC(c3ccccc3)(c3ccccc3)c3ccccc3)[C@@H](O)[C@@H]2O)c(=O)n1 [TCMDC-131864] | 13.5 |
| O=C(/C=C/c1ccccc1Cl)NC1CCC(CN2C3CCC2CC(c2c[nH]c4ccccc24)C3)CC1 (stereo not drawn) [TCMDC-139931] | 92.87 |
| CCCc1cc(OC)c(CC2c3cccc(O)c3CCN2C)cc1OC (centres unmarked) [TCMDC-137435] | 12.33 |
| CO/C(=C/C=C/c1cc2cc(Cl)c(Cl)cc2[nH]1)C(=O)NC1CC(C)(C)N(C)C(C)(C)C1 [TCMDC-139097] | 81.55 |
| CN1CCCc2ccc(NC(=O)Nc3ccc(-c4ccccc4)cc3)cc2C1 [TCMDC-133730] | -3.95 |
| O=C(Nc1cccc(-c2ccc(-c3nc4ccccc4[nH]3)cc2)c1)c1cnn2cccnc12 [TCMDC-136866] | -17.05 |
| CC(C)(C)[C@@H](Nc1ccc(C#N)c2ccccc12)C(=O)NC1(Cc2ccc(O)c(Br)c2)CCCC1 [TCMDC-136784] | 27.12 |
| CC(NC(=O)NC1CCC(CCN2CCCc3ccccc32)CC1)c1cccc2ccccc12 (centres unmarked) [TCMDC-136176] | 92.78 |
| CC[C@H](C)CNC(=O)c1cncc(-c2cccc(CNCCCc3ccccc3)c2)c1 [TCMDC-134221] | 19.08 |
| CCCc1c(Cl)cc(CNCCCNc2nc3ccncc3[nH]2)cc1Cl [TCMDC-140509] | 47.86 |
| Cn1c(O)c(N=NC(=S)N2CCOCC2)c2ccccc21 [TCMDC-138076] | 88.31 |
| COc1ccc2[nH]cc(C3=CCN(CC4CC4C(=O)c4ccccc4)CC3)c2n1 (centres unmarked) [TCMDC-136871] | -1.485 |
| COc1ccc(-c2nc(NC(=O)CS(=O)(=O)c3ccc(OC)cc3)sc2C)cc1 [TCMDC-125152] | -0.7393 |

| SMILES | % Inhibition [%] |
| --- | --- |
| CCc1cn2c3c(cc(C(=O)N[C@@H](Cc4cccc(F)c4)[C@H](O)CNC4CC4)cc13)N(C)S(=O)(=O)CC2 [TCMDC-135651] | -23.22 |
| Cc1cccc2nc(-c3ccc(-c4ccc(CNCc5cccc(N)c5)cc4)s3)[nH]c12.O=C(O)C(F)(F)F [TCMDC-132932] | -65.22 |
| COc1ccc(C(=O)CC(=O)c2ccc(OC)cc2OC)c(OC)c1 [TCMDC-123465] | 12.1 |
| COc1cccc(C(=O)Nc2ccc(Nc3nc(C)cc(N(C)C)n3)cc2)c1OC [TCMDC-124719] | 58.09 |
| CCCNCc1ccc(-c2ccc(CN(CCOC)C(=O)c3nn(-c4ccccc4)nc3C)cc2)nc1 [TCMDC-141549] | 77.73 |
| CCCOc1cc(NC(=O)Nc2ccnc3ccccc23)cc(OCCC)c1 [TCMDC-139491] | 3.955 |
| O=C(Nc1ccccc1)NC1CCN(CCC2(c3ccc(Cl)c(Cl)c3)COCN(C(=O)c3ccccc3)C2)C1 (stereo not drawn) [TCMDC-141759] | 59.82 |
| O=S(=O)(NCCN1CCCC1)c1ccc(-c2ccc(CNCc3ccccc3)cc2)cc1F [TCMDC-132236] | 50.96 |
| ON=C1CCc2cc(-c3nc(-c4cccc(OCCNCc5ccc(F)cc5)c4)[nH]c3-c3ccncc3)ccc21 [TCMDC-141188] | 20.84 |
| O=C(Nc1ccc2c(c1)CCN2C1CCN(Cc2csc3ccccc23)C1)c1ccco1 (stereo not drawn) [TCMDC-135069] | 39.32 |
| Cc1c2ccncc2c(C)c2c1[nH]c1ccccc12 [TCMDC-125546] | -37.29 |
| Cc1cccc2nc(-c3ccc(-c4ccc(NC(=O)Nc5ccc(F)c(F)c5F)cc4)s3)[nH]c12 [TCMDC-133222] | -13.04 |
| O=C(O)c1cccc2c(-c3ccncc3)cccc12 [TCMDC-139219] | 9.999 |
| CC(C)Cn1cc2c(ccc3nc(N)nc(N)c32)n1 [TCMDC-137969] | -46.77 |
| CC(C)C[C@@H](CNC[C@H](CC(C)C)NC(=O)OC(C)(C)C)NC(=O)OC(C)(C)C [TCMDC-132080] | -74.95 |
| NC(N)=NC(=O)Nc1cc(Br)c(Cl)c(C(F)(F)F)c1 [TCMDC-137513] | -25.86 |
| FC(F)(F)c1ccc2c(NCCc3ccccc3)ccnc2c1 [TCMDC-138552] | -21.17 |
| O=C(Nc1ccc(Cl)cc1)N[C@H]1CCN(Cc2ccc(OCCCN3CCCCC3)cc2)C1 [TCMDC-141787] | 90.53 |
| COc1ccccc1-c1csc(C(=O)NCC2CCN(Cc3ccc(C(C)(C)C)cc3)C2)c1 (stereo not drawn) [TCMDC-134511] | -88.72 |
| CCOc1c(OC)ccc2c1CCN(CCN1CCC(NC(=O)c3ccc(-c4cccc(C(F)(F)F)c4C(F)(F)F)cc3)CC1)C2 [TCMDC-135432] | -45.25 |
| CC(C)CNCc1cccc(-c2cccc(CNc3ccc4ncccc4c3)c2)c1 [TCMDC-140718] | 9.838 |
| CCOc1ccc(Nc2nc(N)c3ccccc3n2)cc1.Cl [TCMDC-123748] | 31.55 |
| CCCc1cc(N2CCC(N3CCCC3)CC2)nc(Nc2ccc(Cl)cc2)n1 [TCMDC-132386] | 18.02 |
| CN(C)c1ccc(-c2cscc2C(=O)NC2CCCN(Cc3cccnc3)C2)cc1 (stereo not drawn) [TCMDC-134489] | 34.49 |
| O=C(Nc1cccc(C(F)(F)F)c1)c1cccc(S(=O)(=O)NC2CCN(CC3CCCCC3)C2)c1 (centres unmarked) [TCMDC-132487] | 9.75 |

| SMILES | % Inhibition [%] |
| --- | --- |
| Clc1ccc2c(NCc3ccccn3)ccnc2c1 [TCMDC-125103] | 3.053 |
| O=[N+]([O-])c1ccc(Nc2nc(N/N=C/c3ccc(-c4ccc([N+](=O)[O-])cc4)o3)nc(Nc3ccccc3)n2)cc1 [TCMDC-123858] | -4.596 |
| CCCCCCN1CCC(CNCc2cccc([N+](=O)[O-])c2)CC1 [TCMDC-141211] | 17.53 |
| CC(C)c1sc(N2CCN(C)CC2)nc1C(=O)NCCc1cccc(Cl)c1 [TCMDC-134297] | 6.593 |
| COc1ccc2nccc([C@@H](O)CN3CCC(NC/C=C/c4cccnc4)CC3)c2c1 [TCMDC-140747] | -1.69 |
| O=C(N[C@H]1CCN(Cc2ccc(OCCCN3CCCCC3)cc2)C1)c1cc(Cl)cc(Cl)c1 [TCMDC-141774] | 21.94 |
| CN(CCCCNC(=O)/C=C/c1ccccc1)C1CC2(CCN(C(=O)OC(C)(C)C)CC2)c2ccccc21 (centres unmarked) [TCMDC-132882] | -12.8 |
| OC(CNc1ccnc(Nc2ccc(Cl)cc2)n1)c1ccc(C(F)(F)F)cc1 (stereo not drawn) [TCMDC-136597] | -19.72 |
| Cc1ccc(O)c(-c2cc(C(=O)Nc3ccc(S(=O)(=O)N4CCCCC4)cc3)[nH]n2)c1 [TCMDC-124309] | -24.12 |
| CCOC(=O)C(NC(=O)Cc1ccccc1)C(C)C (centres unmarked) [TCMDC-131334] | -5.463 |
| CCn1ncc2c(N3CCCC3=O)cc(C(=O)N[C@@H](Cc3ccccc3)[C@H](O)CNC(C)(C)c3cccc(OC)c3)cc21 [TCMDC-135063] | 45.35 |
| CCOc1ccc(C(C)NC(=O)C2COc3ccccc3O2)cc1OCC (centres unmarked) [TCMDC-125018] | 78.92 |
| COc1ccccc1C(C)NCC(=O)Nc1ccccc1Sc1ccccc1 (centres unmarked) [TCMDC-124877] | -2.069 |
| COc1c(C2CCN(CCCCNC(=O)c3cc(-c4ccc(Cl)cc4)oc3C)CC2)ccc2c1CCCC2 [TCMDC-134696] | 7.674 |
| O=C(Nc1ccc(-c2cccc(-c3nc4ccccc4[nH]3)c2)cc1)c1cnn2cccnc12 [TCMDC-136863] | -40.98 |
| O=C(NC1CCC(CN2CCC(c3c[nH]c4ccccc34)CC2)CC1)c1[nH]c(=O)[nH]c(=O)c1F (stereo not drawn) [TCMDC-139889] | 14.48 |
| O=C(NCC(=O)N1CCC[C@H]1C(=O)O)[C@@H](Cc1ccccc1)NC(=O)[C@@H]1CCCN1C(=O)CCCc1ccc(O)cc1 [TCMDC-141970] ({Butanoyl(4-(4-HOPh))}-P[dF]GP-OH) | -16.67 |
| CN1CCC(NCc2ccc(-c3cccc(S(=O)(=O)NCCc4ccccn4)c3)cc2)CC1 [TCMDC-132239] | 62.99 |
| CCCCCCCCc1c(C)[nH]c(C)c(Cl)c1=O [TCMDC-137538] | 68.39 |
| COc1ccccc1-c1[nH]c2ccccc2c1CN1CCC(c2c(C)cccc2C)CC1 [TCMDC-141628] | 83.13 |
| CCOC(=O)c1c(C)noc1Nc1cccc(C)c1C [TCMDC-131454] | -30.94 |
| Nc1ncc(-c2cccc(F)c2)cc1-c1nc2ccc(F)cc2[nH]1 [TCMDC-133132] | -10.73 |
| CC(C)(C(=O)NCCC1CCN(CCCCCNC(=O)/C=C/c2ccc(Cl)c(Cl)c2)CC1)c1ccc(Cl)cc1 [TCMDC-140002] | 52.94 |
| Fc1cccc(COc2ccc(Nc3ncnc4sc(C#CC5CCCCN5)cc34)cc2Cl)c1 (stereo not drawn) [TCMDC-138878] | 40.6 |
